# Source: PubChem BioAssay (NCATS)
# Values joined by “and” are separate entries in the source; they are usually repeats but may differ in a detail not shown here. Identical values can stand only once. Records with an inconclusive call do not appear. Active and inactive are the calls of the source. Calls follow the shape of the dose curve; as a rule, active = well fitted curve in the direction sought with a large enough effect; inconclusive = small, poorly fitted or top-dose-only effect, or another doubt; inactive = no such curve, though single readings can be large; an effect the other way counts as inactive or inconclusive.
# What was measured:
# [1] = Viability qHTS for spleen associated tyrosine kinase inhibitor (SYKi) drug resistant MV4-11 cells (AID 1963824); also: nearly all actives have a fitted effect of over 35% in size
# Method in brief: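 SYK-inhibitor-resistant MV4-11 AML cells were seeded at 500 per well onto compound and cultured 72 hours (37 °C, 5% CO2). CellTiter-Glo was then added, and after 10 min at room temperature, luminescence gave viability.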
# [2] = Cellular viability qHTS for adrenocortical cancer (ACC) cell line SW-13 (AID 1963989); settings: SW-13 ACC cells viability, CellTiter-Glo, 48 h; activity (max response): hits give low values; also: nearly all actives have a fitted effect of over 65% in size;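 as to activity (max response): cells grown in serum-free medium with ITS supplement; % is scaled to controls: 0 for no effect and ±100 for the full control effect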
# Method in brief: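 48 h treatment, SW-13 in ITS/DMEM serum-free; doses up to 46 uM; readout CellTiter-Glo luminescence; curve fit four-parameter logistic.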
# [3] = Cellular viability qHTS for adrenocortical cancer (ACC) cell line NCI-H295R (AID 1963990); also: nearly all actives have a fitted effect of over 60% in size
# Method in brief: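 Compound titrations (up to 46 uM final) are applied to NCI-H295R cultures for 48 h at 37C. Viable cell number is estimated by CellTiter-Glo signal, normalised to DMSO and doxorubicin controls.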
# Potency is read from the fitted curve at half-maximal effect.
SMILES,Potency [1],activity (max response) [2],Potency [3],Potency [2]
COc1ncc(Nc2ncc([C@H](C)N3CCN(S(C)(=O)=O)CC3)cc2-c2nc(C)nc(N)n2)cc1F,2.35 µM (active),-5.36% (inactive),0.224 µM (active),–
CCN(c1cc(-c2ccc(CN3CCOCC3)cc2)cc(C(=O)NCc2c(C)cc(C)[nH]c2=O)c1C)C1CCOCC1,20.6 µM (active),-2.62% (inactive),inactive,–
CC1CC(OC(=O)c2ccccc2O)CC(C)(C)C1 (centres undefined),inactive,10.4% (inactive),inactive,–
CCOC(=O)O[C@]1(C(=O)OCCl)CC[C@H]2[C@@H]3CCC4=CC(=O)C=C[C@]4(C)[C@H]3[C@@H](O)C[C@@]21C,inactive,8.33% (inactive) and -8.79% (inactive),inactive,–
CNCC(O)c1ccc(O)c(O)c1 (centres undefined),inactive,4.94% (inactive),inactive,–
NCC(=O)Nc1cncc(-c2nn3c(=O)cc(N4CCNCC4)nc3s2)c1,inactive,-17.3% (inactive),inactive,–
Cc1ccc(NC(=O)NCc2ccc3c(c2)CN(C2CCC(=O)NC2=O)C3=O)cc1Cl (centres undefined),0.0013 µM (active),–,0.0251 µM (active),0.0089 µM (active)
C#CCN(C)Cc1ccccc1,inactive,11.7% (inactive),inactive,–
O=C1C(O)=C(O)C(=O)C(O)=C1O,inactive,13.8% (inactive),inactive,–
Cc1cc(-c2ccccc2)nnc1NCCN1CCOCC1,inactive,-11% (inactive),inactive,–
Nc1ccc(C(=O)N2CC3CC(CN(Cc4ccccc4)C3)C2)cc1,inactive,7.04% (inactive),inactive,–
Nc1c(I)cc(I)c(C(=O)N(CCC(=O)O)c2ccccc2)c1I,inactive,-3.73% (inactive),inactive,–
CS(=O)(=O)Nc1ccc([N+](=O)[O-])cc1Oc1ccccc1,14.8 µM (active),9.34% (inactive) and -1.91% (inactive),inactive,–
COCCN1CCN(Cc2ccc(-c3n[nH]c4c3C(=O)c3c(NC(=O)NN5CCOCC5)cccc3-4)cc2)CC1,0.0209 µM (active),–,0.891 µM (active),0.316 µM (active)
CC[C@@](C)(Nc1ccnc(-c2c[nH]c3ncccc23)n1)C(=O)NCC(F)(F)F,16.4 µM (active),0.931% (inactive),inactive,–
Cc1ccc(-c2nn(C(C)(C)CNC(=O)c3ccncc3)c3ncnc(N)c23)cc1,6.61 µM (active),–,8.91 µM (active),8.91 µM (active)
C#C[C@]1(O)CC[C@H]2[C@@H]3CCc4cc(OC)ccc4[C@H]3CC[C@@]21C,13.3 µM (active),5.57% (inactive) and 4.24% (inactive),inactive,–
C=CC(=O)Nc1cc(N2CCN(CC)CC2)ccc1Nc1cc(N(C)C(=O)Nc2c(Cl)c(OC)cc(OC)c2Cl)ncn1,7.42 µM (active),-15% (inactive),inactive,–
CC(C)(O)C1CCC(Nc2ccc3ncc(-c4cccc(C(F)(F)F)c4)n3n2)CC1 (centres undefined),1.32 µM (active),-17.2% (inactive),4.47 µM (active),–
Cc1ccsc1/C=C/C1=NCCCN1C,inactive,-3.84% (inactive),inactive,–
O=C(c1ccccc1)c1ccccc1,inactive,13.9% (inactive),inactive,–
C/C(=C\c1csc(C)n1)[C@@H]1C[C@@H]2O[C@]2(C)CCC[C@H](C)[C@H](O)[C@@H](C)C(=O)C(C)(C)[C@@H](O)CC(=O)N1,0.0132 µM (active),–,8.91 µM (active),3.16 µM (active)
Cc1cnc(NS(=O)(=O)c2ccc(N)cc2)nc1,inactive,9.12% (inactive),inactive,–
N#Cc1ccnc(N2C(=O)CC[C@H]2C(=O)N(c2cncc(F)c2)C(C(=O)NC2CC(F)(F)C2)c2ccccc2Cl)c1 (some centres undefined),inactive,6.42% (inactive),inactive,–
Cc1ccc(Sc2ccccc2N2CCNCC2)c(C)c1,4.68 µM (active),–,3.55 µM (active),25.1 µM (active)
COc1ccc(/C=C/C(=O)Nc2ccccc2C(=O)O)cc1OC,inactive,-0.0143% (inactive),inactive,–
CO[C@@]12[C@H](COC(N)=O)C3=C(C(=O)C(C)=C(N)C3=O)N1C[C@@H]1N[C@@H]12,0.0742 µM (active),9.06% (inactive) and -27.8% (inactive),inactive,–
CN[C@@H]1[C@H](O[C@H]2[C@H](O[C@@H]3[C@@H](O)[C@H](O)[C@@H](N=C(N)N)[C@H](O)[C@H]3N=C(N)N)O[C@@H](C)[C@]2(O)C=O)O[C@@H](CO)[C@H](O)[C@H]1O,inactive,6.19% (inactive),inactive,–
